Laboratory results: PubChem BioAssay (NCATS)
Several values for one entry are separate records, joined by “and”; a condition that tells them apart may be missing. Equal values may be shown once. Results filed as inconclusive are left out. Activity calls are given as the source filed them. Unless noted, calls come from the whole dose curve; as a rule, active = well fitted curve in the direction sought with a large enough effect; inconclusive = small, poorly fitted or top-dose-only effect, or another doubt; inactive = no such curve, though single readings can be large; an effect the other way counts as inactive or inconclusive.

Assays:
[1] = P-glycoprotein substrates identified in KB-8-5-11 adenocarcinoma cell line, qHTS therapeutic library screen (AID 1346987); note: % is set by controls: 0 for no effect and ±100 for the full control effect; nearly all actives have a fitted effect of over 65% in size
Summary of the method: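 Compounds are pinned in dose-response onto KB-8-5-11 cells (500 cells/well, colchicine-free medium) and left 72 h at 37 degree C. CellTiter-Glo luminescence then yields AC50 values.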

[2] = Primary qHTS for inhibitors of nuclear receptor binding SET domain protein 2 (NSD2) in an isogenic RCH-ACV NSD2 p.E1099K mutant (9B) (AID 1645876); note: potency is the fitted concentration of half-maximal effect; nearly all actives have a fitted effect of over 70% in size
[3] = Primary qHTS for inhibitors of nuclear receptor binding SET domain protein 2 (NSD2) in an RCH-ACV wild type WT cells (2C) (AID 1645877); note: potency is the fitted concentration of half-maximal effect; nearly all actives have a fitted effect of over 70% in size
[4] = target: Glutathione peroxidase 1 (Homo sapiens) (UniProt P07203); experiment: Primary qHTS Assay for Inhibitors of Recombinant Selenoprotein Glutathione Peroxidase 1 (GPX1) (AID 1845191); note: nearly all actives have a fitted effect of over 65% in size
Sequence of Glutathione peroxidase 1 (Homo sapiens) (P07203 whole entry, looked up): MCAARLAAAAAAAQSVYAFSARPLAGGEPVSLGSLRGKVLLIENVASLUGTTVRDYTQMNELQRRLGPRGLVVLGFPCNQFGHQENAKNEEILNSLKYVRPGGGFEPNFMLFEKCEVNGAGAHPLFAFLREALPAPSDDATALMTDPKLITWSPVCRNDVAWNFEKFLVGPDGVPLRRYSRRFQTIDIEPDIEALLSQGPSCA
Summary of the method: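 NADPH consumption tracked by fluorescence at 340/450 nm between t=0 and t=15 min, room temperature. Final mix: 10 nM GPX1, 100 nM glutathione reductase, 1 mM GSH, 0.5 mM NADPH, 0.5 mM cumene hydroperoxide, 0.01% BSA; 30 min compound–enzyme preincubation.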

[5] = qHTS drug screen for cell cycle checkpoint inhibitors in PARPi-resistant BRCA-mutant ovarian cancer cell lines. (AID 1963452; calls by dose curve); settings: PEO1/OlaR viability, CellTiter-Glo luminescence, 96 h, stronger effect = lower value
Summary of the method: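 PEO1, PEO4 and PEO1/OlaR ovarian cancer cells, 600 per well, exposed 96 h at 37C to a dilution series. Viability read by CellTiter-Glo luminescence, normalized to DMSO and empty wells; activity summarized as Z-AUC.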

[6] = qHTS assay to identify inhibitors of the type 1 interferon - major histocompatibility complex class I in skeletal muscle: Counter screen cell viability and HiBit confirmation (AID 1347412); settings: iHSKM muscle cells + IFN-b, HiBiT or CellTiter-Glo, 24 h; HiBiT; at 45.9 µM (top of the series); note: % is set by controls: 0 for no effect and ±100 for the full control effect; nearly all actives have a fitted effect of over 60% in size
Summary of the method: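 After 24 h with human IFN-beta (4 ng/ml) and compound titrations (top 46 uM final, 1:3, 12 points), HLA-B HiBit myoblasts were lysed for either Nano-Glo HiBiT luminescence or CellTiter Glo viability on paired plates.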

Compound	Potency [1]	Potency [2]	Potency [3]	Potency [4]	Z-AUC [5]	Z-AUC ([5]; measured here: PEO1 parental Z-AUC)	Z-AUC ([5]; measured here: PEO4 Z-AUC)	activity change, negative = inhibition [6]
C[C@@H](Nc1cc(F)cc(F)c1)c1cc(C(=O)N(C)C)cc2c(=O)cc(N3CCOCC3)oc12	inactive	259 nM (active) and 235 nM (active)	411 nM (active) and 1.18 µM (active)	inactive	-0.864 (inactive)	-0.746	-0.41	-23.5% (inactive)
COc1cc(Br)c(C[N+]2(CCOCCC3CCC4CC3C4(C)C)CCOCC2)cc1OC (centres undefined)	inactive	–	–	–	–	–	–	–
